Screening results from PubChem BioAssay.
An excerpt weighted towards active compounds, which were near 7.5% of everything screened.
HCV inhibitor: qHTS Assay for Inhibitors of Hepatitis C Virus (HCV); 340,000 compounds, 3.4% hits; Huh7.5.1 HCVcc-Cre infection, luciferase reporter, 44 h; AID 651820, 2012; Potency, µM (titrated, usually from 41.8 µM), for the others: at the top dose activity change, negative = inhibition, usual class: inhibitors; also: potency is read from the fitted curve at half-maximal effect
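Cells (1,000/well) were plated 4 h before compound, then infected with HCVcc-Cre virus (~0.5 moi). After 44 h further culture, infection was read as luciferase luminescence following a 15 min substrate incubation at room temperature.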
Vaccinia Venus: qHTS for Stage-Specific Inhibitors of Vaccinia Orthopoxvirus: Venus Reporter Primary qHTS | Vaccinia virus Venus reporter expression, fluorescence | Potency, µM (doses to about 36.5 µM), for the others: at the top dose activity change, negative = inhibition, actives largely listed as inhibitors | 330,000 compounds, 0.46% hits; calls by dose curve; tested in A549 cells; also: potency is read from the fitted curve at half-maximal effect; nearly all actives have a fitted effect of over 30% in size
HCMV inh: qHTS Assay for inhibitors of the human cytomegalovirus (HCMV). HFF cells, HCMV-luciferase reporter, 72 h; active compounds read low. activity change, negative = inhibition, % at 57.5 µM. 410,000 compounds, 4.5% hits. AID 1259415, 2018; in the data active = activity change below about -60%; inconclusive = no clear call, values can overlap the other calls; inactive = above about -39%
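Inhibition of viral replication was scored as loss of reporter luminescence in HFFs infected with HCMV-luciferase (MOI 1 PFU/cell) for 72 h; compounds tested at 2 doses, normalized to buffer and Salinomycin controls.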
FBPA Giardia inh: qHTS Assay for Inhibitors of Fructose-1,6-bisphosphate Aldolase from Giardia Lamblia; A8B2U2; purified Giardia FBPA; Potency, µM (highest dose often 59.6 µM), without a hit: at the highest dose activity, negative = inhibition, actives largely listed as inhibitors; 290,000 compounds, 0.71% hits; AID 2451, 2010; also: potency is read from the fitted curve at half-maximal effect; nearly all actives have a fitted effect of over 55% in size
Target sequence (A8B2U2 whole entry, looked up): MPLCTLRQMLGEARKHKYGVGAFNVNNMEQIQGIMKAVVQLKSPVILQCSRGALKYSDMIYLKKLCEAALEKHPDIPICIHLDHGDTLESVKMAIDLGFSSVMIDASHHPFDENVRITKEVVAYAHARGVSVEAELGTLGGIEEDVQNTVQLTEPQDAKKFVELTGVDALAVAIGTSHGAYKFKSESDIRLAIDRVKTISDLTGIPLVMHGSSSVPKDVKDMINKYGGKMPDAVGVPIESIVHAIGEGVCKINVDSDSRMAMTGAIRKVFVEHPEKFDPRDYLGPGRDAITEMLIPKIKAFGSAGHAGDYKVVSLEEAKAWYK
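Giardia FBPA (40 nM reagent) was preincubated 10 min at RT with compound (up to 57.5 uM final), then substrate plus GAPDH/TPI/NAD/arsenate coupling system with diaphorase/resazurin was added; resorufin fluorescence (525/598 nm) was read after 20 min.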
FMDV inh: High Throughput Screening for Foot and Mouth Disease Virus Antivirals; FMDV antiviral cell-based qHTS; Potency, µM (titrated, usually from 57.9 µM), for inactives: at the highest dose activity change, negative = inhibition, usual class: inhibitors; 410,000 compounds, 1.2% hits; calls by dose curve; tested in HEK293T cells; also: read-out not given here; potency is read from the fitted curve at half-maximal effect; nearly all actives have a fitted effect of over 45% in size
Vaccinia mCherry: qHTS for Stage-Specific Inhibitors of Vaccinia Orthopoxvirus: mCherry Reporter Primary qHTS; Potency, µM (series often up to 36.5 µM), without a hit: at the top dose activity change, negative = inhibition, hits mostly inhibitors; Vaccinia virus mCherry reporter infection, fluorescence; 310,000 compounds, 0.63% hits; calls by dose curve; tested in A549 cells; also: potency is read from the fitted curve at half-maximal effect; nearly all actives have a fitted effect of over 35% in size
Starred values were filed as active, the others as inactive. Unless noted, calls follow the shape of the dose curve; as a rule, active = well fitted curve in the direction sought with a large enough effect; inconclusive = small, poorly fitted or top-dose-only effect, or another doubt; inactive = no such curve, though single readings can be large; an effect the other way counts as inactive or inconclusive. % is scaled to controls: 0 for no effect and ±100 for the full control effect.

What do the screens show for `O=[N+]([O-])c1ccc(OCn2cncn2)cc1`?
HCV inhibitor: 17%; Vaccinia Venus: -2%; HCMV inh: 4; FMDV inh: -9%; Vaccinia mCherry: inactive

How did CCOC(=O)c1c(-c2ccc(C)o2)csc1NC(=O)CN1CCC(C(N)=O)CC1 do in these assays?
HCV inhibitor: 4.5µM*; Vaccinia Venus: -23%; HCMV inh: -3; FBPA Giardia inh: -25%; FMDV inh: inconclusive; Vaccinia mCherry: -18%

How did C[C@H](CO)N1C[C@H](C)[C@@H](CN(C)S(=O)(=O)c2ccccc2)OCc2cnnn2CCCC1=O do in these assays?
Vaccinia Venus: 9%; HCMV inh: 40; FMDV inh: -18%; Vaccinia mCherry: inactive

How did C[C@H]1CCC/C=C/[C@@H]2C[C@H](O)C[C@H]2[C@H](O)/C=C/C(=O)O1 do in these assays?
HCV inhibitor: 0.56µM*; Vaccinia Venus: inconclusive; HCMV inh: -98*; FBPA Giardia inh: 5%; FMDV inh: -25%; Vaccinia mCherry: inconclusive

What do the screens show for `COc1cc(C(=O)Nc2nonc2-c2ccc(Cl)cc2)cc(OC)c1OC`?
Vaccinia Venus: inconclusive; HCMV inh: -27; FMDV inh: -19%; Vaccinia mCherry: -9%

Results for CCOc1ccc(NC(=O)c2cnc(N3CCCC3)nc2C)cc1 ?
Vaccinia Venus: -7%; HCMV inh: -9; FMDV inh: -16%; Vaccinia mCherry: 5%

How did O=C(Nc1cccnc1)c1ccc([N+](=O)[O-])o1 do in these assays?
HCV inhibitor: inconclusive; HCMV inh: -29; FBPA Giardia inh: -6%; FMDV inh: -24%

How did Cc1ccccc1/C=C/c1nc2ccccc2c(=O)[nH]1 do in these assays?
HCV inhibitor: -24%; Vaccinia Venus: -11%; HCMV inh: 67; FBPA Giardia inh: 0%; FMDV inh: 3%; Vaccinia mCherry: inactive

What do the screens show for `Cc1ccc(CNC(=O)CCC2CCCN(Cc3cccc4ncccc34)C2)o1` (stereo not drawn)?
HCV inhibitor: -9%; Vaccinia Venus: -12%; HCMV inh: -39; FBPA Giardia inh: -1%; FMDV inh: -2%; Vaccinia mCherry: -16%

What do the screens show for `Cc1ccccc1OCc1ccc(-c2nc(C#N)c(N3CCC(C(N)=O)CC3)o2)o1`?
Vaccinia Venus: -18%; HCMV inh: -38; FMDV inh: -18%; Vaccinia mCherry: -14%

How did CCC(=O)N1CCCc2cc(S(=O)(=O)N3CCN(c4ccccc4F)CC3)ccc21 do in these assays?
HCV inhibitor: 13µM*; Vaccinia Venus: -23%; HCMV inh: inconclusive; FBPA Giardia inh: 4%; FMDV inh: inconclusive; Vaccinia mCherry: inactive

What do the screens show for `CC1=C(CO)C(=O)OC([C@@H](C)C2CC[C@H]3C4C[C@H]5O[C@]56[C@@H](O)C=CC(=O)[C@]6(C)C4CC[C@]23C)C1` (stereo partly drawn)?
HCV inhibitor: inconclusive; Vaccinia Venus: inconclusive; HCMV inh: -107*; FBPA Giardia inh: 1%; FMDV inh: 7.1µM*; Vaccinia mCherry: 10µM*

How did O=C(NCc1ccco1)c1ccc(Cn2cc([N+](=O)[O-])cn2)o1 do in these assays?
HCV inhibitor: 5%; HCMV inh: 20; FBPA Giardia inh: 5%; FMDV inh: 8%

Results for O=C(CN1CCN(Cc2ccc(F)cc2)CC1)NCCc1ccccc1 ?
HCV inhibitor: 19%; Vaccinia Venus: -15%; HCMV inh: -81*; FBPA Giardia inh: 0%; FMDV inh: -3%; Vaccinia mCherry: -16%

What do the screens show for `C=CCNC(=O)Nc1ccc(F)c(Cl)c1`?
HCV inhibitor: -5%; HCMV inh: -94*; FBPA Giardia inh: 0%; FMDV inh: 20%

What do the screens show for `COc1ccc(N2CCC[C@H]2/C=C/C(=O)OC(C)(C)C)cc1`?
HCMV inh: 7

Results for Cc1cccc(Oc2nc(CN3CCOCC3)nc3sc4c(c23)CCCC4)c1 ?
HCV inhibitor: -3%; Vaccinia Venus: -20%; HCMV inh: -34; FBPA Giardia inh: 6%; FMDV inh: -8%; Vaccinia mCherry: -16%

What do the screens show for `COCCn1c(C)cc(C(=O)CSc2nnnn2C2CCCC2)c1C`?
HCV inhibitor: -16%; Vaccinia Venus: -7%; HCMV inh: inconclusive; FMDV inh: 13µM*; Vaccinia mCherry: inactive

Results for Cc1ccc2c(c1)S/C(=C/c1ccc[n+](C)c1)N2CCO ?
HCV inhibitor: inconclusive; Vaccinia Venus: -4%; HCMV inh: -77*; FBPA Giardia inh: -1%; FMDV inh: -14%; Vaccinia mCherry: inactive

What do the screens show for `CC(C)CCn1c(N)c(C(=O)OCC2CCCO2)c2nc3ccccc3nc21` (stereo not drawn)?
HCV inhibitor: 13µM*; Vaccinia Venus: -28%; HCMV inh: -24; FBPA Giardia inh: -14%; FMDV inh: -16%

What do the screens show for `CN1CCCN(C(=O)c2cc(-c3cccc4ccccc34)nc3ccccc23)CC1`?
HCV inhibitor: inconclusive; Vaccinia Venus: 1%; HCMV inh: 3; FBPA Giardia inh: 0%; FMDV inh: 21%; Vaccinia mCherry: -14%

Results for COC(=O)c1cccc(NC(=O)Nc2ccc(Cl)c(Cl)c2)c1 ?
Vaccinia Venus: inconclusive; HCMV inh: -101*; FBPA Giardia inh: -2%; FMDV inh: -22%; Vaccinia mCherry: inconclusive

What do the screens show for `O=C(Nc1ccc(F)cc1F)Nc1csc2ccccc12`?
HCV inhibitor: inconclusive; Vaccinia Venus: -25%; HCMV inh: -18; FBPA Giardia inh: -18%; FMDV inh: 7%; Vaccinia mCherry: inconclusive

What do the screens show for `COC(=O)C(Nc1cc(OC)ccc1OC)(c1ccc(F)cc1)C(Nc1cc(OC)ccc1OC)c1ccc(Br)cc1` (stereo not drawn)?
HCMV inh: -7

Results for O=C(Nc1cccnc1)c1ccccc1F ?
HCV inhibitor: 11%; Vaccinia Venus: -11%; HCMV inh: -3; FBPA Giardia inh: 3%; FMDV inh: 10%; Vaccinia mCherry: inactive

Results for O=C(c1cc(Sc2ccc(Cl)cc2)nc2ccccc12)N1CCN(c2ccccn2)CC1 ?
HCV inhibitor: inconclusive; Vaccinia Venus: 2%; HCMV inh: -32; FBPA Giardia inh: -8%; FMDV inh: inconclusive; Vaccinia mCherry: -6%

How did CCN(CC)CCn1c2ccccc2c2cnc(N)c(C#N)c21 do in these assays?
HCV inhibitor: 10µM*; Vaccinia Venus: inconclusive; HCMV inh: -98*; FBPA Giardia inh: -2%; FMDV inh: -19%; Vaccinia mCherry: inconclusive

Results for O=C(COc1ccccc1C(=O)Nc1ccccc1)NCCCCc1ccccc1 ?
Vaccinia Venus: -13%; Vaccinia mCherry: -1%

Results for CCOC(=O)N1CCc2c(sc(NCc3sccc3C)c2C(=O)Nc2ccc(OC)cc2OC)C1 ?
Vaccinia Venus: 0%; HCMV inh: -85*; FMDV inh: 32µM*; Vaccinia mCherry: -8%

Results for CCOc1ccc(-c2nn(-c3ccccc3)cc2C2NC(=O)NC(C)=C2C(=O)OC(C)C)cc1 (stereo not drawn) ?
Vaccinia Venus: -8%; HCMV inh: -67*; FMDV inh: -5%; Vaccinia mCherry: -10%
